The results in this text go back to PubChem BioAssay (NCATS).

Several values for one entry are separate records, joined by “and”; a condition that tells them apart may be missing. Equal entries are not always repeated. Inconclusive results are not listed. Activity calls are given as the source filed them. Unless noted, calls follow the shape of the dose curve; as a rule, active = well fitted curve in the direction sought with a large enough effect; inconclusive = small, poorly fitted or top-dose-only effect, or another doubt; inactive = no such curve, though single readings can be large; an effect the other way counts as inactive or inconclusive.

For test [1], the target named is Rap guanine nucleotide exchange factor 3 (Homo sapiens) (UniProt O95398). The test can be described thus: Confirmatory qHTS for antagonist of cAMP-regulated guanine nucleotide exchange factor 3 (EPAC1) (AID 1645880). Also: nearly all actives have a fitted effect of over 55% in size. Also: potency is read from the fitted curve at half-maximal effect. In short, it runs like this:
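Released BODIPY-GDP fluoresces less than Rap1-bound BODIPY-GDP; the signal is followed at 480/540 nm at 5-min intervals over 30 min, after 5 min at room temperature. Reactions contain 100 nM EPAC1, 250 nM RAP1B-BODIPY-GDP and 50 uM GDP; results are normalized to ATA and DMSO.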

Test [2] has the same target. The test is described as follows: Confirmatory qHTS for agonist of cAMP-regulated guanine nucleotide exchange factor 3 (EPAC1) (AID 1645881; also: nearly all actives have a fitted effect of over 75% in size; also: potency is read from the fitted curve at half-maximal effect). (In general: Quantitative high-throughput screening tests each substance at several concentrations.)
For test [3], the target named is Rap guanine nucleotide exchange factor 4 (Homo sapiens) (UniProt Q8WZA2). The test is described as follows: Confirmatory qHTS for agonist of cAMP-regulated guanine nucleotide exchange factor 4 (EPAC2) (AID 1645884).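 Also: nucleotide exchange releases bodipy-GDP from Rap1 and this lowers its fluorescence; nearly all actives have a fitted effect of over 65% in size.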 Also: potency is read from the fitted curve at half-maximal effect.
Test [4] has the same target. The test can be described thus: Confirmatory qHTS for antagonist of cAMP-regulated guanine nucleotide exchange factor 4 (EPAC2) (AID 1645885). Also: nearly all actives have a fitted effect of over 25% in size. Also: potency is read from the fitted curve at half-maximal effect. As to activity change, negative = inhibition: % is scaled to controls: 0 for no effect and ±100 for the full control effect.
The target of test [5] is Metallo-beta-lactamase type 2 (Klebsiella pneumoniae) (UniProt C7C422). The test can be described thus: qHTS to identify inhibitors of the New Delhi Metallo-beta-lactamase (NDM): assay validation screen against the NCATS LOPAC Collection (AID 1794843). Also: % is scaled to controls: 0 for no effect and ±100 for the full control effect. In short, it runs like this: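 Absorbance at 485 nm from nitrocefin turnover (50 uM solution added), read at plateau, gives the read-out. Compounds in DMSO were incubated first with 2 nM final NDM-1 in pH 7.0 HEPES buffer containing 1 uM ZnSO4 and 0.01% Tween20.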

Test [6] deals with Glutathione peroxidase 1 (Homo sapiens) (UniProt P07203). The test can be described thus: Primary qHTS Assay for Inhibitors of Recombinant Selenoprotein Glutathione Peroxidase 1 (GPX1) (AID 1845191). Also: nearly all actives have a fitted effect of over 65% in size. The procedure, abridged:
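NADPH consumption tracked by fluorescence at 340/450 nm between t=0 and t=15 min, room temperature. Final mix: 10 nM GPX1, 100 nM glutathione reductase, 1 mM GSH, 0.5 mM NADPH, 0.5 mM cumene hydroperoxide, 0.01% BSA; 30 min compound–enzyme preincubation.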

Test [7] is described as follows: Primary qHTS for inhibitors of nuclear receptor binding SET domain protein 2 (NSD2) in an RCH-ACV wild type WT cells (2C) (AID 1645877). Also: nearly all actives have a fitted effect of over 70% in size. Also: potency is read from the fitted curve at half-maximal effect.
For test [8], the target named is Rap guanine nucleotide exchange factor 3 (Homo sapiens) (UniProt O95398). The test is described as follows: Counterscreen qHTS for antagonist of cAMP-regulated guanine nucleotide exchange factor 3 (EPAC1) (AID 1645888). Also: % of control where 0% means no effect. In short, it runs like this:
(§1)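 Rap1B-BODIPY-GDP 250 nM + GDP 50 uM; cpds 7-pt, final 9.74 nM–152 uM (activator mode) or from 7.32 nM upwards (inhibitor mode); RT; FI 480/540 nm at 5 and 30 min, then ± cAMP, reread.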
Background: Counterscreens check selectivity or assay interference.

Test [9] shares this target. The test can be described thus: Counterscreen qHTS for agonist of cAMP-regulated guanine nucleotide exchange factor 3 (EPAC1) (AID 1645889). Also: % of control where 0% means no effect; nearly all actives have a fitted effect of over 40% in size. In short, it runs like this:
as §1

In test [10] the target is Catechol O-methyltransferase (Homo sapiens) (UniProt P21964). The test can be described thus: Confirmatory Screen for Target Class Profiling of Small Molecule Inhibitors of Methyltransferases (AID 1745852; calls by dose curve; also: potency is read from the fitted curve at half-maximal effect; as to activity change, negative = inhibition: % is scaled to controls: 0 for no effect and ±100 for the full control effect). Particulars: MTase-Glo luminescence, SAH detection, recombinant enzyme; measured here: COMT max response; stronger effect = lower value.
Test [11] addresses Guanidinoacetate N-methyltransferase (Homo sapiens) (UniProt Q14353). The test is described as above. Particulars: MTase-Glo luminescence, SAH detection, recombinant enzyme; activity change, negative = inhibition: at 57.3 µM (top of the series).
Test [12] has as its target Nicotinamide N-methyltransferase (Homo sapiens) (UniProt P40261). The description is as above. Particulars: MTase-Glo luminescence, SAH detection, recombinant enzyme; measured here: NNMT max response; stronger effect = lower value.
Test [13] concerns the target Phenylethanolamine N-methyltransferase (Homo sapiens) (UniProt P11086). Described as above. Particulars: MTase-Glo luminescence, SAH detection, recombinant enzyme; measured here: PNMT max response; stronger effect = lower value.
The nature of test [14]: Viability counterscreen for antagonist of constitutive androstane receptor (CAR) against the NCATS DSHEA and TCM libraries (AID 1794837).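 Also: compound exposure lasted 24 h before viability reading; 0% is about no effect.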 In short, it runs like this: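 Fluorescence from CellTiter-Fluor reports live-cell protease activity in HepG2-CYP2B6-hCAR cells treated for 24 h with substances alongside 48 uM CITCO.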
Test [15] can be described thus: Viability counterscreen for agonist of constitutive androstane receptor (CAR) against the NCATS DSHEA and TCM libraries (AID 1794838).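 Also: cells exposed to compound for 24 h; 0% is about no effect.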 The procedure, abridged:
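In agonist mode, PK11195 is added at 0.75 uM final to HepG2-CYP2B6-hCAR cells dosed with test substances. Cultures incubate 24 h at 37C before a protease-based fluorogenic viability readout.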

The target of test [16] is Nuclear receptor subfamily 1 group I member 3 (Homo sapiens) (UniProt Q14994). The test is described as follows: Primary qHTS for agonist of constitutive androstane receptor (CAR) against the NCATS DSHEA and TCM libraries (AID 1794839).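 Also: HepG2 cells expressing human CAR with a CYP2B6 reporter plus PK11195 antagonist; luciferase reporter luminescence read with ONE-Glo; 0% is about no effect.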 In short, it runs like this:
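Cells stably carrying hCAR and a CYP2B6 reporter (HepG2 background) are seeded and allowed 5 h to adhere. Substances at multiple concentrations are added alongside 0.75 µM PK11195, and luciferase signal is measured after 24 h.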

Test [17] is described as follows: HepG2 viability counterscreen (readout 2: ATP content) against the NCATS DSHEA and TCM libraries (AID 1794840).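 Also: HepG2 cells exposed to substances for about 24 h; 0% is about no effect.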 In short, it runs like this:
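Cytotoxicity was assessed in HepG2 cells plated at 1,000 cells/well and exposed for about 24 hours to a concentration series. Protease activity and ATP content were measured sequentially in each well.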

A short description of test [18]: NCATS anti-infectives library activity on HEK293 viability as a counter-qHTS vs the C. elegans viability qHTS (AID 1745854). Also: % is scaled to controls: 0 for no effect and ±100 for the full control effect. The procedure, abridged:
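CellTiter-Glo luminescence, read on a CCD imager, scored viability of HEK293 cells after 24 hr compound exposure at 37C. Library tested in several concentrations, 1:5 steps, up to 41.7 uM; digitonin served as control.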

Test [19] can be described thus: NCATS anti-infectives library activity on the primary C. elegans qHTS viability assay (AID 1745855; calls by dose curve). Particulars: C. elegans worm area imaging, day 7; at 41.8 µM (top of the series) unless noted. In short, it runs like this: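 Titration-based screen in worms: eggs hatched overnight in M9, L1 larvae fed TOP10 capsules in S medium with compound, incubated 21 °C for 7 days; fluorescent objects gated by size and intensity at days 0, 3 and 7.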

Chain of Rap guanine nucleotide exchange factor 3 (Homo sapiens) (O95398 whole entry, looked up): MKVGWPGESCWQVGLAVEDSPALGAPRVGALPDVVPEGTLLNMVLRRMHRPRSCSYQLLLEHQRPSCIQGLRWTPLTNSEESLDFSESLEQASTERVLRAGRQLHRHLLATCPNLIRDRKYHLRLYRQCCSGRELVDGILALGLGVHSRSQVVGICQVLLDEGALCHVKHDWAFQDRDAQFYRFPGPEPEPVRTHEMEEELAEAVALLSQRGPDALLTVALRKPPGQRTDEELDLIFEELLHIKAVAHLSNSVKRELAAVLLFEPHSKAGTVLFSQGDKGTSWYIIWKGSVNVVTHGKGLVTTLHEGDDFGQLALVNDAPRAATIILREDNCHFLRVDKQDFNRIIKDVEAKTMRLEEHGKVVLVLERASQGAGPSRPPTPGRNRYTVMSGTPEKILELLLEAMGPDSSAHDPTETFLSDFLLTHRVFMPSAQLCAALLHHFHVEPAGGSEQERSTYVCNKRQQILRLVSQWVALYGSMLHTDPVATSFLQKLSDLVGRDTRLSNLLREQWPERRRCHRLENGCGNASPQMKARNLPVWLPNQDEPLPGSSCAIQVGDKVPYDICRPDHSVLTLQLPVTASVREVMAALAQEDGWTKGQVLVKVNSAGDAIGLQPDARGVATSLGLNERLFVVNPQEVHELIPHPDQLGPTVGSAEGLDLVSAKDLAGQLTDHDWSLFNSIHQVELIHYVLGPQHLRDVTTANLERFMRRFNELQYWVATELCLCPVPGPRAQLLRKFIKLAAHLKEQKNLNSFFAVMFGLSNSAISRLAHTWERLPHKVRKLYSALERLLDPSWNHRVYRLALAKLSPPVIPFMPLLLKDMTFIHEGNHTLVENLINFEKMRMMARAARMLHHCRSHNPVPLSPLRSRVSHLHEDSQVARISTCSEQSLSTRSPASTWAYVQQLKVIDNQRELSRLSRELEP
Chain of Catechol O-methyltransferase (Homo sapiens) (P21964 whole entry, looked up): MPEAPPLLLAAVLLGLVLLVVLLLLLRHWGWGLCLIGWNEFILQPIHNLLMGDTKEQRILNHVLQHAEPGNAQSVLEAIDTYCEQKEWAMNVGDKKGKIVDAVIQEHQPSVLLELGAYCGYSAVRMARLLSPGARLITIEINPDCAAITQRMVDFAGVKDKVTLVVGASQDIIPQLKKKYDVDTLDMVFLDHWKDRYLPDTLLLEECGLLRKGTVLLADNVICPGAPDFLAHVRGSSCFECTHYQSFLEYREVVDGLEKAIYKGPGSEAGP
Chain of Phenylethanolamine N-methyltransferase (Homo sapiens) (P11086 whole entry, looked up): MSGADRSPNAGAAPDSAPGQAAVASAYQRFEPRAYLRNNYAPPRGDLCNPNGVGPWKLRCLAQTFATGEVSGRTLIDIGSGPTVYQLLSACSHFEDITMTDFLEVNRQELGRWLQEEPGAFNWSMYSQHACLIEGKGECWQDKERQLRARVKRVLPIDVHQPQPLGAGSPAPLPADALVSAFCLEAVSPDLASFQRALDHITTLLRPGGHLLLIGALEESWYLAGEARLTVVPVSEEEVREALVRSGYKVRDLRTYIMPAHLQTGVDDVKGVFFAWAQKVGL
Chain of Glutathione peroxidase 1 (Homo sapiens) (P07203 whole entry, looked up): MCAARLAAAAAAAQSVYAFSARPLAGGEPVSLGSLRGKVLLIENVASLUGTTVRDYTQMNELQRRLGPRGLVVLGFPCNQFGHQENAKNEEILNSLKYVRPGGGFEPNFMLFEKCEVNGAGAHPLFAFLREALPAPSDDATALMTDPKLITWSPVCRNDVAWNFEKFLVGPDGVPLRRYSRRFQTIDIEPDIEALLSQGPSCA
Chain of Rap guanine nucleotide exchange factor 4 (Homo sapiens) (Q8WZA2 whole entry, looked up): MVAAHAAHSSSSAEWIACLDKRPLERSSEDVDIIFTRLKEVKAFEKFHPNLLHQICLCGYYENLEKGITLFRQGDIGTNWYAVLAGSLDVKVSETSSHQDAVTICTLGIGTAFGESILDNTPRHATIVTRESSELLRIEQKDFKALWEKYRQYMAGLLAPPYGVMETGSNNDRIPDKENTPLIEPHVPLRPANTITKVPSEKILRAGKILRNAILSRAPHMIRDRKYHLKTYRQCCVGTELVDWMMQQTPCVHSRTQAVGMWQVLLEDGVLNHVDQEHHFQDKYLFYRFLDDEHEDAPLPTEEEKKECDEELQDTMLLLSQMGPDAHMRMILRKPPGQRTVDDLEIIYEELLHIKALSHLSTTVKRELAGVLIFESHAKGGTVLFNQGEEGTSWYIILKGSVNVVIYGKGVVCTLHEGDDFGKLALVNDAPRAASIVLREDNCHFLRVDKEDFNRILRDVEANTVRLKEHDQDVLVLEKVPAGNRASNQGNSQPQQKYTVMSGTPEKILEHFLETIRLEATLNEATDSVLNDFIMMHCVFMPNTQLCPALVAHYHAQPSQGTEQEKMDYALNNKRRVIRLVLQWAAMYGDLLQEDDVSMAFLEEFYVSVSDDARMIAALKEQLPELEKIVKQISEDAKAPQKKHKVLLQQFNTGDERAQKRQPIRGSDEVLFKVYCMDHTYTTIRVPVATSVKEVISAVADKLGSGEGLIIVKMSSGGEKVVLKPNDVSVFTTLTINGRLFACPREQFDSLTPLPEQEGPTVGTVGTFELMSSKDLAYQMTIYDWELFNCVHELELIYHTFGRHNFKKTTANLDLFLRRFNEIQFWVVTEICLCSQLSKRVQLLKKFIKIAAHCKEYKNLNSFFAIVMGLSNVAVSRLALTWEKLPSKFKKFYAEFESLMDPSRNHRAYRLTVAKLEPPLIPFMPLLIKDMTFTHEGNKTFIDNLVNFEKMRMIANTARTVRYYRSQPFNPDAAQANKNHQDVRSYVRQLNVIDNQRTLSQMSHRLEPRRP
Chain of Metallo-beta-lactamase type 2 (Klebsiella pneumoniae) (C7C422 whole entry, looked up): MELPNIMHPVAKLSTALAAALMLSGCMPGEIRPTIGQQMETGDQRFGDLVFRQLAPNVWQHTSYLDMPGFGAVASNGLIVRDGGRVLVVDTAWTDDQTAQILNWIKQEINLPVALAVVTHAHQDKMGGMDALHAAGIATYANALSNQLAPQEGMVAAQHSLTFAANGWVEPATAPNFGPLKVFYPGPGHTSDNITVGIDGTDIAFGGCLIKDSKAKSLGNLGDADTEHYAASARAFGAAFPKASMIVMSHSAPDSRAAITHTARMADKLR
Chain of Nicotinamide N-methyltransferase (Homo sapiens) (P40261 whole entry, looked up): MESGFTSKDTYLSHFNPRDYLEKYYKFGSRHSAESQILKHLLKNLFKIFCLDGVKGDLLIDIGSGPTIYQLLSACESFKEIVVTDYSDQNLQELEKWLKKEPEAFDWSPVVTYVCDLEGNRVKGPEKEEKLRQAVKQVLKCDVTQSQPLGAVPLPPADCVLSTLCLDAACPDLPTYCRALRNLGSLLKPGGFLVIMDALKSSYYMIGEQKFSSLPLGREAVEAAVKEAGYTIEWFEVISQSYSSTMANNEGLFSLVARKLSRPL
Chain of Nuclear receptor subfamily 1 group I member 3 (Homo sapiens) (Q14994 whole entry, looked up): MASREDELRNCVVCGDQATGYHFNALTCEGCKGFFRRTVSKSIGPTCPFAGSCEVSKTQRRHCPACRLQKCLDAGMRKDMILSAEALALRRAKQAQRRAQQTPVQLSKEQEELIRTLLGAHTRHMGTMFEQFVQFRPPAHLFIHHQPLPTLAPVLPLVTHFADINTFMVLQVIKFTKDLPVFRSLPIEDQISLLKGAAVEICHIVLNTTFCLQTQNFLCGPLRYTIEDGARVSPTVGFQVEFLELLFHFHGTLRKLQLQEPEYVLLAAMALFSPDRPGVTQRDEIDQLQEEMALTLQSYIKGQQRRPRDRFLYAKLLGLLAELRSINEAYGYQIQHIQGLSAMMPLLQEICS

For `CC(/C=C/c1cccc(Oc2ccc(F)cc2)c1)N(O)C(N)=O` (stereo not given), the Potency entry in [1], in [2], in test [3], in test [5] and in test [6] was “inactive” each time. Besides, the Potency in test [4] is 44.1 µM (active).
As to `CCCc1c(OCCCOc2ccc(OCC(=O)O)cc2)ccc(C(C)=O)c1O`, the Potency result in [7], in [2], in [3], in [5] and in [6] was “inactive” in each case. Besides, the Potency in test [4] is 15.6 µM (active). Besides, the outcome in test [8] and in test [9] was “inactive” in each case. Besides, the activity in test [10] is 14.3%; in test [12], -16.7%; in test [13], 0.821%. Further, the activity change, negative = inhibition in test [11] amounted to 1.18%.
On to `COc1ccc(CCn2nnnc2C2(c3ccc(C)cc3)CC2)cc1`, for which the Potency entry in test [1], in test [2], in test [5] and in test [6] was “inactive” in each case.
As for `C[C@](Cc1ccc(O)c(O)c1)(NN)C(=O)O`, the values for the activity in test [10], in [12] and in test [13] were 156%, -8.36% and 2.39%, respectively. The activity change, negative = inhibition in test [11] was 0.684%. Further, the Potency result in test [5] and in [6] was “inactive” each time.
As for `O=c1[nH]ccc2c(O)cccc12`, the activity is 1.23% in test [10], -0.246% in test [12] and 1.15% in [13]. The activity change, negative = inhibition in [11] came to 2.16%. Besides, the Potency result in test [5] was “inactive”.
On to `COC(=O)C1=C(C)NC(C)=C([N+](=O)[O-])C1c1ccccc1C(F)(F)F` (stereo not given), for which the Potency entry in test [2], in [3], in [4] and in [5] was “inactive” each time. The outcome in [8] and in test [9] was “inactive” each time.
`N#Cc1cc([N+](=O)[O-])c2sc(C(N)=O)[n+]([O-])c2c1`: the Potency in test [7] is 10.3 µM (active). Moreover, the Potency entry in test [5] and in [6] was “inactive” throughout.
For the compound `N#C/C(=C\c1ccc(O)c(O)c1)C(=O)NCCc1ccccc1`, the activity in [10] was 85.9%; in test [12], -37.9%; in [13], 0.462%. The Potency in test [11] is 0.432 µM (active). The Potency result in test [5] and in test [6] was “inactive” throughout.
With `CN(C)S(=O)(=O)c1ccc2c(c1)/C(=C/c1cc3c([nH]1)CCCC3)C(=O)N2`, the Potency in test [7] was 2.59 µM (active). Moreover, the Potency entry in [5] and in test [6] was “inactive” throughout.
In the case of `COc1cc(/C=C(\C#N)C(=O)Nc2nnc(C(F)(F)F)s2)ccc1OCc1ccc(C(F)(F)F)cc1C(F)(F)F`, the Potency result in [7], in test [5] and in test [6] was “inactive” throughout.
Regarding `Nc1ncnc2c1nc(Br)n2C1OC2COP(=O)(O)O[C@@H]2C1O` (stereo not given in full), the Potency in test [1] was 3.14 µM (active); in test [2] it was 4.46 µM (active) and 3.97 µM (active); in test [3] it was 3.54 µM (active) and 3.16 µM (active); in [4], 5.55 µM (active) and 3.93 µM (active). Besides, the Potency result in [5] and in test [6] was “inactive” each time.
Take `CN(C)C(=O)/N=N/C(=O)N(C)C`: the figures for the activity in test [10], in test [12] and in test [13] were -3.94%, -6.49% and -4.1%, respectively. Moreover, the activity change, negative = inhibition in [11] amounted to 0.919%. Besides, in test [5], the Potency result is “inactive”.
For `C[C@H](NC(=O)/C(C#N)=C/c1ccc(O)c(O)c1)c1ccccc1`, the Potency result in test [2], in test [3], in test [4], in [5] and in test [6] was “inactive” in each case. The activity is 72.5% in [10], -55.4% in [12] and -2.26% in test [13]. Also, in [11], the activity change, negative = inhibition is 2.74%.
For the compound `CC(=O)N[C@@H](Cc1c[nH]c2ccccc12)C(=O)OCc1cc(C(F)(F)F)cc(C(F)(F)F)c1`, the Potency result in test [2], in test [3], in test [5] and in test [6] was “inactive” each time. Moreover, in test [4], the Potency was 35 µM (active).
With `C[C@@]1(C2CCCC2)Cc2cc(OCC(=O)O)c(Cl)c(Cl)c2C1=O`, the Potency result in test [1], in test [2], in test [3], in test [5] and in test [6] was “inactive” throughout. Also, the Potency in test [4] was 17.5 µM (active). The activity in test [10] is 5.42%; in [12] it was -45.2%; in test [13] it was 5.32%. In addition, the activity change, negative = inhibition in test [11] was 7.12%.
Regarding `Clc1nccc2c1ccc1ccccc12`, the values for the activity in [10], in test [12] and in [13] were 4.56%, -11.8% and -6.62%, respectively. Moreover, in [11], the activity change, negative = inhibition turned out to be 3.35%. Besides, the Potency entry in test [5] and in test [6] was “inactive” throughout.
Turning to `O=C(O)/C=C/c1ccc(O)c(O)c1`, the figures for the activity in test [10], in test [12] and in test [13] were 150%, -14.8% and -0.851%, respectively. The activity change, negative = inhibition in test [11] is 0.674%. Also, the outcome in test [14], in [15], in test [16] and in [17] was “inactive” each time. Besides, the Potency result in test [5] and in test [6] was “inactive” each time.
Turning to `Fc1ccc(CN(C2=NCCN2)c2c(Cl)cccc2Cl)cc1`, the activity in test [10] is -2.41%; in test [12], -23.8%; in test [13], -2.64%. Moreover, the activity change, negative = inhibition in test [11] is 6.96%. For the same compound, the Potency result in test [5] and in test [6] was “inactive” throughout.
With `CCN1C(=O)C=CC1=O`, in test [18], the outcome is “inactive”. In addition, the outcome in test [19] is “inactive [at 83.3 µM]”. The Potency entry in test [5] and in [6] was “inactive” throughout.
Consider `CNCCc1cnc(CCC(c2ccccc2)c2ccccc2)[nH]1`, for which the activity in test [10] was -11%; in test [12], -32.7%; in [13] it was -3.25%. The activity change, negative = inhibition in test [11] stood at 3.35%. In addition, the Potency result in test [6] is “inactive”.
In the case of `O=C(O)c1cccnc1C(=O)O`, the Potency result in test [5] is “inactive”.
`N=C(N)SCCc1cnc[nH]1`: the figures for the activity in test [10], in test [12] and in test [13] were -3.06%, -8.2% and -8.19%, respectively. Further, the activity change, negative = inhibition in [11] is -1.52%. The Potency result in [5] and in test [6] was “inactive” in each case.
Turning to `Nc1ncnc2c1ncn2C1CCCO1` (stereo not given), the Potency result in test [5] was “inactive”.
Same read-out and setting: next, `N[C@H](C(=O)O)c1cc(O)cc(O)c1`: “inactive”.
For the compound `O=C(OCCN1CCOCC1)C1(c2ccccc2)CCCCC1`, in test [5], the Potency result is “inactive”.
